Screening data from PubChem BioAssay.
TDP1 cell noCPT: qHTS for Inhibitors of human tyrosyl-DNA phosphodiesterase 1 (TDP1): qHTS in cells in absence of CPT | DT40 Tdp1-/- hTDP1 cells, no CPT, ATP luminescence, 48 h | Potency, µM (doses to about 46.2 µM), for inactives: top-dose activity change, negative = growth inhibition, hits mostly inhibitors | 15% of 420,000 active; note: potency is the fitted concentration of half-maximal effect; % is set by controls: 0 for no effect and ±100 for the full control effect; nearly all actives have a fitted effect of over 55% in size
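Seeded 400 DT40-hTDP1 cells/well (vehicle DMSO, no 20 nM CPT); pinned compounds; ≥48 hr at 37 °C; CellTiter-Glo luminescence as viability measure.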
DT40 TDP1 CPT: qHTS for Inhibitors of human tyrosyl-DNA phosphodiesterase 1 (TDP1): qHTS in cells in presence of CPT. chicken DT40 Tdp1-/-;hTDP1 cells + 20 nM CPT, ATP luminescence, 48 h. Potency, µM (series often up to 46.2 µM), inactives show at the highest dose activity change, negative = growth inhibition, usual class: inhibitors. 12% of 420,000 active. AID 686979, 2013; note: potency is the fitted concentration of half-maximal effect; % is set by controls: 0 for no effect and ±100 for the full control effect; nearly all actives have a fitted effect of over 55% in size
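Cell growth measured by CellTiter-Glo luminescence after a minimum 48 h, 37 C compound exposure with 20 nM CPT in Tdp1-knockout DT40 cells stably expressing hTDP1, seeded 400/well; qHTS titration format.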
TGFb inhibitor: qHTS for Inhibitors of TGF-b. 1.2% of 410,000 active. Potency, µM (doses to about 46.1 µM), for inactives: at the highest dose activity, negative = inhibition, most hits filed as inhibitors. AID 588855, 2011. HepG2 CAGA-GFP TGF-b/SMAD3 reporter, GFP fluorescence, 18 h; TGF-beta stimulated, 500 pg/mL final; note: potency is the fitted concentration of half-maximal effect; % is set by controls: 0 for no effect and ±100 for the full control effect; nearly all actives have a fitted effect of over 65% in size
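Read-out: total well GFP (ex488/em500-530) summed from mean per-cell fluorescence. Cells: HEPG2 CAGA-GFP, 1% FBS DMEM, 18 h at 37 degrees C with 500 pg/mL final TGF-beta. Unstimulated wells served as the full-inhibition control; stimulated DMSO wells = 0%.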
IL-1B inflam inh: qHTS for Inhibitors of Inflammasome Signaling: IL-1-beta AlphaLISA Primary Screen; THP-1 LPS/ATP IL-1B secretion, AlphaLISA, 16 h; active compounds read low; activity change, % at 57.5 µM; 4.7% of 360,000 active; AID 743279, 2014; in the data active = activity change below about -50%; inconclusive = mostly about -30% to -49%; note: % is set by controls: 0 for no effect and ±100 for the full control effect
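THP-1 cells pretreated 1 hr with compounds (up to 57.5 uM final), then stimulated with LPS (250 ng/mL final) plus ATP (1.25 mM final); secreted IL-1B measured by AlphaLISA after 16 hr, decreased signal indicating inhibition.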
HepG2 viability: qHTS for Inhibitors of TGF-b: Cytotox Counterscreen. HepG2 CAGA-GFP viability, ATP luminescence, 18 h. Potency, µM (top dose mostly 46.1 µM), inactives show top-dose activity change, negative = cytotoxicity, actives largely listed as cytotoxic. 0.76% of 410,000 active; note: potency is the fitted concentration of half-maximal effect
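HepG2 CAGA-GFP cells (1000/well, DMEM with 1% FBS) received compound, then TGF-beta at 500 pg/mL final, and were incubated 18 hours at 37 degrees C. Viability was read by CellTiter-Glo luminescence. Media-only wells were set as complete cell-killing and DMSO as no toxicity.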
TDP1 inh: qHTS Assay for Inhibitors of Tyrosyl-DNA Phosphodiesterase (TDP1); 0.28% of 350,000 active; AID 485290, 2010; recombinant TDP1, AlphaScreen DNA substrate cleavage; Tyrosyl-DNA phosphodiesterase 1 (Homo sapiens), Q9NUW8; Potency, µM (top dose mostly 130 µM), without a hit: at the highest dose activity change, negative = inhibition, most hits filed as inhibitors; note: potency is the fitted concentration of half-maximal effect; % is set by controls: 0 for no effect and ±100 for the full control effect; nearly all actives have a fitted effect of over 40% in size
Target sequence (Q9NUW8 whole entry, looked up): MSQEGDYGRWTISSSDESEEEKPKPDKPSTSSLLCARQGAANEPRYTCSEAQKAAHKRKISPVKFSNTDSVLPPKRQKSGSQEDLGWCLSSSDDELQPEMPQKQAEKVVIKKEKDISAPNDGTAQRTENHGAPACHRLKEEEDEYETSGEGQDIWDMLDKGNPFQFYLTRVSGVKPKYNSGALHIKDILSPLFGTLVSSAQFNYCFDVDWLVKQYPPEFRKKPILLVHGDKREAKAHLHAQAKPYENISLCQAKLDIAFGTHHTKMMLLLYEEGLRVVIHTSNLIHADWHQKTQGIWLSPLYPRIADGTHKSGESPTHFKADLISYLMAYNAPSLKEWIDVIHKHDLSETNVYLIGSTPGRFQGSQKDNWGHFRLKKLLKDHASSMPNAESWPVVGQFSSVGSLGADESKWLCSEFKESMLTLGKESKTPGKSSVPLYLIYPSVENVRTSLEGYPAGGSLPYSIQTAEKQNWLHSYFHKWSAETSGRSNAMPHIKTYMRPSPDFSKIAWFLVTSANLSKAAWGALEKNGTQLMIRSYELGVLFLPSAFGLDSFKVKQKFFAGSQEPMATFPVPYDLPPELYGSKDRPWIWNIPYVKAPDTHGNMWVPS
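Here, a 5' biotin and 3' phosphotyrosine-FITC DNA oligonucleotide reports Tdp1 activity: intact substrate bridges AlphaScreen beads, while cleavage leaves a 3' phosphate and drops signal. All incubations at room temperature.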
Numbers without * were called inactive; ? = inconclusive; . = no result given; [ ] = another dose, or the depositor's remark. Shown are actives, neighbours in structure and some others; about 19% of the full set was active somewhere. Unless noted, calls come from the whole dose curve; as a rule, active = well fitted curve in the direction sought with a large enough effect; inconclusive = small, poorly fitted or top-dose-only effect, or another doubt; inactive = no such curve, though single readings can be large; an effect the other way counts as inactive or inconclusive.

SMILES	TDP1 cell noCPT	DT40 TDP1 CPT	TGFb inhibitor	IL-1B inflam inh	HepG2 viability	TDP1 inh
Cc1cc(OCC(=O)NNC(=S)NC(=O)c2cccs2)ccc1Cl	?	?	-8.9%	3.7	-0.6%	5.9%
Cc1[nH]c2c(ccc3ccccc32)c1C1C(CCN)C1(C)C (configuration not stated)	23.1µM*	?	?	?	-109.5%	8.1%
O=C(Nc1cccc([N+](=O)[O-])c1)C1CC(=O)N(C2CCCCC2)C1 (configuration not stated)	-26.0%	4.8%	-3.6%	25.8	-3.7%	1.2%
CC1CCCCN1c1nnc(NC(=O)Nc2ccccc2F)s1 (configuration not stated)	20.6µM*	?	-10.5%	.	-13.4%	11.4%
CC(C(=O)Nc1ccccc1C(F)(F)F)n1nc(-c2ccccc2)c2c(c1=O)CCCC2 (configuration not stated)	16.4µM*	?	?	.	-20.1%	0.0%
S=C(NCCc1ccccc1)NCCc1ccccc1	?	?	?	0.0	-34.3%	2.4%
COc1ccccc1-c1nnc(SC2CCc3ccccc3NC2=O)s1 (configuration not stated)	?	?	12.6µM*	-13.0	1.4%	2.5%
O=C(C[n+]1ccccc1Cl)c1cccc([N+](=O)[O-])c1	?	?	-29.5%	.	-45.9%	.
c1ccc(-c2cn3c(n2)-c2ccccc2C3)cc1	14.6µM*	?	-20.2%	-6.8	-64.2%	5.4%
CSc1cccc(NC(=O)CC(c2ccc(F)cc2)N2Cc3ccccc3C2=O)c1 (configuration not stated)	20.6µM*	23.1µM*	?	.	-18.4%	8.5%
O=C(Nc1ccc2c(c1)OCO2)C1Cc2c(-c3cccnc3)ccnc2O1 (configuration not stated)	?	-23.3%	5.1%	33.8	-1.7%	.
COc1ccc(N2C(=O)c3ccccc3C(C)(C)C2=O)cc1	-29.9%	0.3%	-0.5%	-2.3	-3.8%	7.7%
NC(=O)SCC(=O)Nc1ccc(Cl)c(Cl)c1	23.1µM*	9.2µM*	12.6µM*	-102.8*	-61.2%	3.8%
Cc1c(NC(=O)Nc2ccc([N+](=O)[O-])cc2)c(=O)n(-c2ccccc2)n1C	20.6µM*	?	-6.1%	30.2	0.6%	.
N#Cc1ccc(OS(=O)(=O)c2ccc(-c3ccon3)s2)cc1	?	11.6µM*	2.9%	?	-4.4%	1.1%
COc1ccc(Br)cc1S(=O)(=O)n1nc(C)cc1C	-0.5%	-7.3%	-1.0%	66.6	-5.8%	2.8%
O=C(C1CCC(Cn2c(=O)c3sccc3n(Cc3ccc(F)cc3)c2=O)CC1)N1CCOCC1 (configuration not stated)	18.4µM*	23.1µM*	?	.	-16.3%	7.1%
CC(C)NC(=O)c1cnc2sc(N3CCCCCC3)nn2c1=O	-19.6%	-4.4%	?	.	0.3%	0.6%
COc1cccc(C(O)C2OC(=O)c3ccccc32)c1OC (configuration not stated)	9.2µM*	3.8%	0.9%	-1.8	-2.6%	.
CN1CC[C@@]2(CCCN(S(=O)(=O)c3ccccc3)C2)C1	-16.8%	-0.4%	.	.	.	.
CCOc1ccc2oc(-c3ccccc3)c(C(=O)N(C)C)c2c1	18.4µM*	?	-15.3%	-0.3	-30.7%	7.0%
Cc1ccc(S(=O)(=O)N2CCC(n3c(C)nc4cccnc43)CC2)c(C)c1	7.31µM*	6.51µM*	?	.	-40.9%	7.9%
c1ccc(-c2cn(-c3ccccc3)c3[n+]2CCCS3)cc1	3.66µM*	3.26µM*	-3.2%	-0.5	5.9%	0.0%
CCOC(=O)c1c(C)oc2ccc(OCC(=O)C(C)(C)C)cc12	?	5.4%	-6.8%	0.9	-24.1%	.
CCOc1ccccc1CNC(=O)c1cc2c(=O)n(Cc3ccccc3)ccc2nc1C	16.4µM*	18.4µM*	?	.	-24.1%	8.4%
SMILES	TDP1 cell noCPT	DT40 TDP1 CPT	TGFb inhibitor	IL-1B inflam inh	HepG2 viability	TDP1 inh
CCOC(=O)c1cccc(NC(=O)NCc2ccc3c(c2)CCN3C(=O)CC)c1	?	-22.6%	?	.	-16.5%	0.6%
COc1ccc(NC(=O)c2cc(CN3CCCC3)on2)cc1Cl	-11.3%	-0.5%	3.4%	.	-3.8%	7.1%
Cc1onc(-c2ccccc2)c1C(=O)N/N=C/c1cc(Br)c(O)c(Br)c1	?	?	?	11.6	-31.3%	4.3%
COC(=O)c1cn([C@H]2C[C@@H](C(=O)N3CCCCCC3)N(Cc3ccsc3)C2)nn1	-14.6%	0.3%[9.04 µM]	.	.	.	.
CC(C)CC1=C/C(=C/c2ccc(-c3ccccc3)o2)C(=O)O1	16.4µM*	?	-36.0%	0.0	-3.9%	5.3%
CC(C)(C)CN1CCN(CCCc2ccccc2)C(CCO)C1 (configuration not stated)	?	-25.1%	-1.8%	-16.8	0.8%	.
COc1cc(NC(=O)CSc2nc(-c3cccs3)cc(C(F)(F)F)n2)cc(OC)c1OC	?	20.6µM*	-2.0%	.	-3.2%	3.2%
CC(C)c1ccc(NC(=O)CCNS(=O)(=O)c2ccc3c(c2)CCCC(=O)N3)cc1	.	.	1.0%	.	-29.6%	2.1%
CC(C)C(=O)Nc1cccc(COc2ccccc2CN(Cc2ccccc2)C(=O)OC(C)(C)C)c1	23.1µM*	?	-13.2%	-7.2	-5.4%	.
C=C(C)Cn1c(=O)c2c(nc3n2CCN3c2ccc(F)cc2)n(C)c1=O	?	?	0.2%	.	-5.3%	7.8%
CCCCn1c(=N)n(CC(O)COc2ccccc2)c2ccccc21 (configuration not stated)	11.6µM*	11.6µM*	-16.2%	?	-31.2%	0.0%
O=[N+]([O-])c1ccccc1C1Nc2cccc3cccc(c23)N1	?	7.31µM*	?	-65.9*	-14.1%	7.9%
